# Assays:
# Experiment in all cases: PBM binding z-score (relative to random genomic background probes); higher = stronger binding; sequences stand for … in GC…GCGATTGACAGCGTAGAATGAAGG
# [1] = system: FXR:RXRa (NR concentration 270 nM, RXRa partner concentration 90 nM)
# Outline: (§1)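 The probes on custom Agilent 4×180K protein-binding microarrays were double-stranded, with 34-nt variable regions bearing direct-repeat seeds, single-nucleotide variants, half-site ablations and random human genomic background sequences. Incubation lasted 1 h with ligand-free nuclear receptor dimers in PBS pH 7.4, 2% milk, 0.02% Triton X-100, 1 mM DTT, 0.2 mg/mL BSA and 0.4 mg/ml salmon testes DNA. Antibodies against each partner (one per run) detected bound dimers, and fluorescence scans were regression-normalized. Binding z-scores take the random background probes as reference.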
# [2] = system: LXRa:RXRa (NR concentration 270 nM, RXRa partner concentration 90 nM)
# Outline: as §1
# [3] = system: LXRa homodimer (NR concentration 270 nM)
# Outline: as §1
# [4] = system: LXRb:RXRa (NR concentration 270 nM, RXRa partner concentration 90 nM)
# Outline: as §1
# [5] = system: LXRb homodimer (NR concentration 270 nM)
# Outline: as §1
# [6] = system: PPARa:RXRa (NR concentration 270 nM, RXRa partner concentration 90 nM)
# Outline: as §1
# [7] = system: PPARg:RXRa (NR concentration 180 nM, RXRa partner concentration 90 nM)
# Outline: as §1
# [8] = system: PPARg:RXRa 270nM:90nM, anti-RXR (NR concentration 270 nM, RXRa partner concentration 90 nM)
# Outline: as §1
# [9] = system: PPARg:RXRa 30nM:10nM, anti-RXR (NR concentration 30 nM, RXRa partner concentration 10 nM)
# Outline: as §1
# [10] = system: PPARg:RXRa 90nM:30nM, anti-RXR (NR concentration 90 nM, RXRa partner concentration 30 nM)
# Outline: as §1
# [11] = system: PPARg:RXRa DBDmut IVT, anti-RXR (DBD mutation: RXRa K156A/R161A, NR concentration 270 nM, RXRa partner concentration 90 nM)
# Outline: as §1
# [12] = system: PPARg:RXRa IVT, anti-PPARg (NR concentration 270 nM, RXRa partner concentration 90 nM)
# Outline: as §1
# [13] = system: PPARg DBDmut:RXRa IVT, anti-PPARg (DBD mutation: PPARg1 K132A/R137A, NR concentration 270 nM, RXRa partner concentration 90 nM)
# Outline: as §1
# [14] = system: PPARg DBDmut IVT, anti-PPARg (DBD mutation: PPARg1 K132A/R137A, NR concentration 270 nM)
# Outline: as §1
# [15] = system: PPARg homodimer (NR concentration 180 nM)
# Outline: as §1
# [16] = system: PXR:RXRa (NR concentration 270 nM, RXRa partner concentration 90 nM)
# Outline: as §1
# [17] = system: PXR homodimer (NR concentration 270 nM)
# Outline: as §1
# [18] = system: RARa:RXR (NR concentration 270 nM, RXRa partner concentration 90 nM)
# Outline: as §1
# [19] = system: RARa homodimer (NR concentration 270 nM)
# Outline: as §1
# [20] = system: RARb:RXRa (NR concentration 270 nM, RXRa partner concentration 90 nM)
# Outline: as §1
Sequence,PBM binding z-score [1],PBM binding z-score [2],PBM binding z-score [3],PBM binding z-score [4],PBM binding z-score [5],PBM binding z-score [6],PBM binding z-score [7],PBM binding z-score [8],PBM binding z-score [9],PBM binding z-score [10],PBM binding z-score [11],PBM binding z-score [12],PBM binding z-score [13],PBM binding z-score [14],PBM binding z-score [15],PBM binding z-score [16],PBM binding z-score [17],PBM binding z-score [18],PBM binding z-score [19],PBM binding z-score [20]
ACTAGCAGGCCCAGTTTGGGTCACTCAAACAAAG,-0.0555,-0.448,-0.417,0.4,-0.861,0.93,-0.337,0.0503,-0.523,-0.144,-0.917,0.48,-1.4,-0.708,-0.457,0.133,-0.753,0.833,-0.613,0.828
CCTACTGGTCCAAAGGTCATTGATTCCAATGCTC,4.78,5.17,4.86,5.02,1.52,5.67,9.11,9.11,7.82,9.09,1.53,4.41,0.302,0.567,3.79,5.35,2.05,5.46,1.48,4.42
CAAACTAGGTCACCGGATGGTCAAAGTCCGCATG,4.23,3.25,0.505,2.57,0.435,5.4,8.96,7.39,5.71,7.25,8.46,8.82,4.83,2.57,3.76,2.49,0.137,3.77,1.02,4.29
AATAGCAGGCCAAGTTTGGGTCACTCAAACAAAG,0.16,0.399,-0.166,0.913,-0.947,1.72,0.314,0.478,-0.511,0.171,1.2,1.95,-0.692,-0.417,0.551,1.05,-0.42,1.79,-0.848,1.98
CGTCCCAGGTCAATGCTAGGTCAGTGAAAGCATT,4.29,4.18,2.32,3.02,-0.0307,3.94,2.35,3.05,0.367,1.97,2.01,2.96,-0.129,-0.875,3.66,3.21,0.306,4.72,-0.102,4.37
GGAACGAGGGCACTCGAGTTGATAGCATGGCGAT,0.375,2.3,-0.535,-0.145,-0.549,1.4,1.27,0.984,-0.139,0.362,4.02,3.11,0.411,-0.728,-0.479,2.52,-0.193,0.513,-0.815,1.93
CCTAGCAGGCCAGGATCACTCAAGCATTTCGCTT,-0.0228,-0.302,-0.315,-0.395,-0.796,-0.414,-0.143,-0.455,-0.969,-0.909,0.271,-0.507,-1.72,-1.21,-0.29,-0.547,-0.646,-0.792,-0.0748,-0.149
CCTATTAGTTGACCATTAGGGCAACCGAAGCTCG,0.493,0.0846,0.475,0.224,0.396,0.454,0.203,0.612,0.0251,0.278,1.18,1.3,-0.00387,0.76,1.65,0.111,0.563,0.412,1.35,1.04

# From the supplement of paper PMC6555819
